# In the supplement of paper PMC10981050:
# Structures can show the parent of a compound that is named as a salt.
# System: K562
# Assay: cell viability relative to vehicle control; higher = less cytotoxic
# Settings: 10 µM; SRSF2 genotype: SRSF2 wt/wt
# How it was run: (§1)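 Mutant clones made by CRISPR editing and their isogenic wild-type counterparts, from four leukaemia lines, were exposed to a single 10 µM dose of each library compound for 48 h. The supernatant was then removed and CellTiter-Glo luminescence was read. Viability was reported as percent of the on-plate vehicle control.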
row,Compound,cell viability
1,COC(=O)C[C@](O)(CCCC(C)(C)O)C(=O)O[C@@H]1C(OC)=C[C@]23CCCN2CCc2cc4c(cc2[C@H]13)OCO4 [Homoharringtonine],23%
2,Cc1cc(C)c(-c2csc(NC(=O)c3ccccc3)n2)c(C)c1,51%
3,C=C1CCC[C@]2(C)C[C@]3(O)OC(=O)C(C)=C3C[C@@H]12 [Atractylenolide III],99.3%
4,C[C@@H]1C[C@H]2[C@@H]3CCC4=CC(=O)C=C[C@]4(C)[C@@]3(Cl)[C@@H](O)C[C@]2(C)[C@@]1(OC(=O)c1ccco1)C(=O)CCl [Mometasone furoate],92.2%
5,CC(=O)O[C@]1(C(C)=O)CC[C@H]2[C@@H]3CCC4=CC(=O)CCC4=C3[C@@H](c3ccc(N(C)C)cc3)C[C@@]21C [Ulipristal acetate],86.7%

# System: MARIMO
# Assay: as above
# Settings: 10 µM; SRSF2 genotype: SRSF2 P95H/wt
# How it was run: as §1
row,Compound,cell viability
1,O=C(CCc1ccc(O)cc1)c1c(O)cc(O[C@@H]2O[C@H](CO)[C@@H](O)[C@H](O)[C@H]2O)cc1O [Trilobatin],99.7%
2,CC(C)n1nc(-c2ccc3oc(N)nc3c2)c2c(N)ncnc21,37.9%
3,COc1ccc(COc2ccc(Cc3cnc(N)nc3N)cc2OC)cc1,84%
4,COc1cc(O)c(C(=O)Nc2nc(C(=O)NCCN(C(C)C)C(C)C)cs2)cc1OC [Acotiamide hydrochloride],98%
5,CC(=O)N1C[C@H](O)C[C@H]1C(=O)O [Oxaceprol],104%
6,C/C=C(/C)C(=O)O[C@H]1[C@@H](OC(=O)CC(C)C)c2c(ccc3ccc(=O)oc23)OC1(C)C [Praeruptorin E],57.4%
7,CC(C)[C@H](O)C(=O)N[C@@H](C)C(=O)N[C@@H]1C(=O)N(C)CCc2ccccc21,96%
8,O=C(O)C1=CO[C@@H](O[C@@H]2O[C@H](CO)[C@@H](O)[C@H](O)[C@H]2O)[C@@H]2C(CO)=CC[C@H]12 [Geniposidic acid],89.8%
9,NC(=O)[C@@H]1CC[C@@H]2CN1C(=O)N2OS(=O)(=O)O [Avibactam sodium],110%
10,Oc1cc(O)c2c(c1)OC(c1ccc(O)c(O)c1)C(OC1(c3ccc(O)c(O)c3)Oc3cc(O)cc(O)c3C(O)C1O)C2 (stereo not given) [Proanthocyanidins],107%
11,CC(=O)OCC(=O)[C@@]1(O)[C@H](C)C[C@H]2[C@@H]3CCC4=CC(=O)C=C[C@]4(C)[C@@]3(F)[C@@H](O)C[C@@]21C [Dexamethasone acetate],105%
12,CCNC1(C(N)=O)CCN(c2ncnc3c2nc(-c2ccccc2Cl)n3-c2ccc(Cl)cc2)CC1,83.1%
13,COc1cc(Cc2cnc(N)nc2N)cc(OC)c1OC [Trimethoprim],103%
14,CCOC(=O)CC(=O)N1CCSC1COc1ccccc1OC (stereo not given) [Moguisteine],98.3%
15,O=C(O)C=CCCCCCCCO [Royal jelly acid],104%
16,COc1cc2c(cc1O)CC[n+]1cc3c(OC)c(OC)ccc3cc1-2 [Jatrorrhizine chloride],92.6%
17,CC(C)(C)S(=O)(=O)c1ccc2nccc(Nc3n[nH]c4ccc(F)cc34)c2c1,92.8%
18,Nc1c(Br)cc(Br)cc1CN[C@H]1CC[C@H](O)CC1 [Ambroxol HCl],106%
19,CN(C)CCCCC(=O)Nc1ccc(NC(=S)NC(=O)c2ccc(C(C)(C)C)cc2)cc1 [Tenovin-6],1.49%
20,Nc1nc2n[nH]nc2c(=O)[nH]1 [Azaguanine-8],76.2%

row,Compound,cell viability
1,OCCOCCN1CCN(C(c2ccccc2)c2ccc(Cl)cc2)CC1 (stereo not given) [Hydroxyzine 2HCl],85.2%
2,c1cc2c(c3c1C[C@H]1c4cc5c(cc4CCN1C3)OCO5)OCO2 [Stylopine hydrochloride],97.7%
3,COc1c(-c2ccc3cc(NS(C)(=O)=O)ccc3c2)cc(-n2ccc(=O)[nH]c2=O)cc1C(C)(C)C [S5402 Dasabuvir(ABT-333).cdx],82%
4,OC[C@H]1O[C@@H](n2cnc3c(O)nc(O)nc32)[C@H](O)[C@@H]1O [Xanthosine],99.9%
5,CCOc1ccccc1N=Nc1c(C)[nH]n(-c2nc(-c3ccccc3)cs2)c1=O,101%
6,Cc1ccc([C@@H]2O[C@H](CO)[C@@H](O)[C@H](O)[C@H]2O)cc1Cc1ccc(-c2ccc(F)cc2)s1 [Canagliflozin],99%
7,O=S1(=O)CCN(CN2CCS(=O)(=O)NC2)CN1 [Taurolidine],104%
8,CC(=O)OCC(=O)[C@@]1(O)CC[C@H]2[C@@H]3CCC4=CC(=O)CC[C@]4(C)[C@@]3(F)[C@@H](O)C[C@@]21C [Fludrocortisone acetate],105%
9,CCCCC(CC)COC(=O)C=Cc1ccc(OC)cc1 (stereo not given) [Octinoxate],96.9%
10,NC(=O)c1ccc(-c2nc(-c3ccc4c(c3)OCCO4)c(-c3ccccn3)[nH]2)cc1,98.5%
11,Cc1cc(-c2cc(C)c(NCCCS(=O)(=O)O)c(C)c2)cc(C)c1N,96.3%
12,Cc1cn(-c2cc(NC(=O)c3ccc(C)c(Nc4nccc(-c5cnccn5)n4)c3)cc(C(F)(F)F)c2)cn1 [Radotinib],107%
13,O=c1c2ccccc2oc2ccccc12 [Xanthone (Genicide)],96.5%
14,Nc1nc2c(ncn2COCCO)c(=O)[nH]1 [Acyclovir (Aciclovir)],99.2%
15,CC(=O)O[C@]1(C(C)=O)CC[C@H]2[C@@H]3C[C@H](C)C4=CC(=O)CC[C@]4(C)[C@H]3CC[C@@]21C [Medroxyprogesterone acetate],104%
16,COC(=O)C[C@](O)(CCCC(C)(C)O)C(=O)O[C@@H]1C(OC)=C[C@]23CCCN2CCc2cc4c(cc2[C@H]13)OCO4 [Homoharringtonine],9.06%
17,Cc1cc(C)c(-c2csc(NC(=O)c3ccccc3)n2)c(C)c1,35.1%
18,C=C1CCC[C@]2(C)C[C@]3(O)OC(=O)C(C)=C3C[C@@H]12 [Atractylenolide III],101%
19,C[C@@H]1C[C@H]2[C@@H]3CCC4=CC(=O)C=C[C@]4(C)[C@@]3(Cl)[C@@H](O)C[C@]2(C)[C@@]1(OC(=O)c1ccco1)C(=O)CCl [Mometasone furoate],87.8%
20,CC(=O)O[C@]1(C(C)=O)CC[C@H]2[C@@H]3CCC4=CC(=O)CCC4=C3[C@@H](c3ccc(N(C)C)cc3)C[C@@]21C [Ulipristal acetate],81.7%
